# Measured values: PubChem BioAssay (Tox21)
# Inconclusive results are not listed. Entries that show only a call come without a potency. A number with no mark means an inactive call. Active and inactive are the calls of the source. Calls follow the shape of the dose curve; as a rule, active = well fitted cell-killing curve with a large enough effect in the repeat runs; inconclusive = weak or mixed curves; inactive = no such curve, though single readings can be large or run the other way.
# Experiment: qHTS assay to identify small molecule antagonists of the peroxisome proliferator-activated receptor delta (PPARd) signaling pathway - cell viability counter screen (AID 743213); also: nearly all actives have a fitted effect of over 50% in size
# Conditions: PPARd-bla HEK293H viability, CellTiter-Glo luminescence, 17 h; series mostly up to 62 µM
# Excerpt: U.S. Tox21 Program National Center for Advancing Translational Sciences [NCATS] NIH Chemical Genomics Center [NCGC] U.S. Environmental Protection Agency [EPA] National Institutes of Environmental Health Sciences [NIEHS] National Toxicology Program [NTP] U.S. Food and Drug Administration [FDA] Tox21 Assay Overview: The peroxisome proliferator-activated receptors (PPARs) are lipid-activated transcription factors of the nuclear receptor superfamily with three distinct subtypes namely PPAR alpha, PPAR delta (PPARd) and PPAR gamma. All these subtypes heterodimerizes with Retinoid X receptor (RXR) and have different physiological functions. […] To identify the compounds that inhibit PPAR-delta signaling, GeneBLAzer PPAR delta UAS-bla HEK293H cell line (Invitrogen, Carlsbad, CA, USA) containing a beta-lactamase reporter gene under the control of an Upstream Activator Sequence (UAS) was used to screen the Tox21 compound library. The cytotoxicity of the Tox21 compound library against the PPARd-bla cell line was tested in parallel by measuring the cell viability using CellTiter-Glo assay (Promega, Madison, WI) in the same wells.
# Tox21 Assay Protocol Summary: PPARd-bla cells were dispensed at 3000 cells/5uL/well in 1536-well black wall/clear bottom plates using a Multidrop Combi (Thermo Fisher Scientific, Waltham, MA) dispenser. After the assay plates were incubated at 37 C and 5% CO2 for 5 h, 23 nL of compounds dissolved in DMSO, positive controls or DMSO only was transferred to the assay plate by a Pintool station (Kalypsys, San Diego, CA), followed by addition of 1ul L165041 (300 nM, final concentration in the wells). The assay plates were incubated at 37 C for 17 h, and then 1 uL of LiveBLAzerTM B/G FRET substrate was added using a Bioraptr Flying Reagent Dispenser (FRD) workstation (Beckman Coulter, Indianapolis, IN, USA). The assay plates were incubated at room temperature for 2 h and fluorescence intensity was measured by an Envision plate reader (PerkinElmer, Shelton, CT). For cell viability readout that measures cytotoxicity, 3 ul/well of CellTiter-Glo reagent was added into the assay plates using a Bioraptr FRD. After 30 min incubation at room temperature, the luminescence intensity in the plates was measured using a ViewLux plate reader (PerkinElmer).
Compound,Potency,"viability change, negative = cytotoxic"
O=C(O)c1c(Cl)ccc2cc(Cl)cnc12,inactive,–
ClCC1CO1 (stereo not given),inactive,–
Cc1ccc2cc(C)ccc2c1,inactive,–
BrCC1CO1 (stereo not given),inactive,–
C=CCCC#N,inactive,–
CCc1cc(OC)c(C[C@H](C)N)cc1OC,inactive,–
CCN1CCCC1CNC(=O)C(O)(c1ccccc1)c1ccccc1 (stereo not given),inactive,–
C=C(Cl)CSC(=S)N(CC)CC,inactive,–
CCN(CC)CCOC(=O)C(O)(c1ccccc1)c1ccccc1,inactive,–
COC[C@@H](NC(C)=O)C(=O)NCc1ccccc1,inactive,–
CC[C@@H](CO)NC(=O)[C@@H]1C=C2c3cccc4[nH]cc(c34)C[C@H]2N(C)C1,inactive,–
CC(C)(C1CCC(O)CC1)C1CCC(O)CC1 (stereo not given),inactive,–
CN(C)CCc1c[nH]c2cccc(OP(=O)(O)O)c12,inactive,–
Brc1c(Br)c(Br)c(Br)c(Br)c1Br,–,-8.99% [at 6.26 µM]
CC(Cc1ccccc1)NCCCCl (stereo not given),inactive,–
CCCCOC(C)=O,inactive,–
CCOP(=S)(OCC)SCCl,inactive,–
COC(=O)c1ccc(CBr)cc1,inactive,–
OCC(Cl)CCl (stereo not given),inactive,–
O=C(NC(=O)c1c(F)cccc1F)Nc1cc(Cl)c(F)c(Cl)c1F,inactive,–

Compound,Potency,"viability change, negative = cytotoxic"
CN(C)C1CCCCC1,inactive,–
CC(O)CCl (stereo not given),inactive,–
C=CC1(C)OC(=O)N(c2cc(Cl)cc(Cl)c2)C1=O (stereo not given),inactive,–
CC(C)(C)C(=O)Cl,inactive,–
CCN[C@@H](C)Cc1cccc(C(F)(F)F)c1,inactive,–
CCCOc1nn(C(=O)NS(=O)(=O)c2ccccc2C(=O)OC)c(=O)n1C,inactive,–
COc1ccc(C=O)cc1O,inactive,–
CC#Cc1cc(C)nc(Nc2ccccc2)n1,inactive,–
ClC1=C(Cl)C2(Cl)C(CBr)CC1(Cl)C2(Cl)Cl (stereo not given),inactive,–
O=C/C=C/c1ccco1,inactive,–
CC(C)(O)C(Cl)(Cl)Cl,inactive,–
Cn1c(CCCC(=O)O)nc2cc(N(CCCl)CCCl)ccc21,inactive,–
CCOC(=O)CCl,inactive,–
CCOC(=O)C(Cl)Cc1cc(-n2nc(C)n(C(F)F)c2=O)c(F)cc1Cl (stereo not given),inactive,–
Clc1cc2c(cc1Cl)Oc1cc(Cl)c(Cl)cc1O2,–,-3.41% [at 0.278 µM]
CCC1(c2ccccc2)C(=O)N(COC)C(=O)N(COC)C1=O,inactive,–
CCOP(=O)(CN(CCO)CCO)OCC,inactive,–
ClCOCCl,inactive,–
CCCCCCCC(=O)Cl,inactive,–
CCCCS(=O)(=O)Cl,inactive,–
